Test results published in PubChem BioAssay (EPA / NIEHS).
Results filed as inconclusive are left out. Activity calls are given as the source filed them. Rule for the calls, unless noted: active = hit-call score of the fitted dose curve at least 0.9, where 1 is the maximum; inactive = score below 0.9.

Legend:
[1] = target: Hypoxia-inducible factor 1-alpha (Homo sapiens) (UniProt Q16665); assay: ATG_HIF1a_CIS: Attagene CIS-FACTORIAL HepG2 Assay for human Hypoxia Inducible Factor 1 (HIF1A) (AID 2282951); details: HepG2 Attagene cis-factorial HIF1a reporter transcription; actives raise or lower the signal
How it was run: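 HepG2 cells transiently transfected with multiple cis-regulated reporter transcription units measure endogenous transcription factor activity. After 24 h exposure, reporter mRNA is quantified by RT-PCR with 6-FAM labelling, HpaI digestion and capillary electrophoresis. Bidirectional fitting against DMSO.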

[2] = target: Hepatocyte nuclear factor 6 (Homo sapiens) (UniProt Q9UBC0); assay: ATG_HNF6_CIS: Attagene CIS-FACTORIAL HepG2 Assay for human Hepatocyte Nuclear Factor 6 (HNF6) (AID 2282952); details: HepG2 Attagene cis-factorial HNF6 reporter transcription; actives raise or lower the signal
How it was run: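 Reporter mRNA induction or loss in HepG2 after 24 h exposure; transient cis-MRTU transfection; fragments quantified by capillary electrophoresis; bidirectional analysis, DMSO as negative control.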

[3] = target: Heat shock factor protein 1 (Homo sapiens) (UniProt Q00613); assay: ATG_HSE_CIS: Attagene CIS-FACTORIAL HepG2 Assay for human Heat Shock Transcription Factor 1 (HSE) (AID 2282953); details: HepG2 HSE cis-reporter, Attagene RNA transcription; actives raise or lower the signal
How it was run: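 Reporter mRNA induction in HepG2 is measured 24 h after dosing, using transiently transfected multiplexed cis-regulated reporter units. Signal comes from capillary electrophoresis of labelled RT-PCR products, with DMSO as negative control.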

[4] = ATG_MRE_CIS: Attagene CIS-FACTORIAL HepG2 Assay for human Metal Responsive Element (MRE) (AID 2282954); details: HepG2 MRE cis-reporter transcription, Attagene multiplex; actives raise or lower the signal
How it was run: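 HepG2 cells transiently transfected with multiple cis-element reporter units measure endogenous MTF1-driven transcription. After 24 h compound exposure, reporter mRNA is quantified by RT-PCR with 6-FAM labelling, HpaI digestion and capillary electrophoresis; bidirectional fits versus DMSO.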

[5] = target: Paired box protein Pax-6 (Homo sapiens) (UniProt P26367); assay: ATG_Pax6_CIS: Attagene CIS-FACTORIAL HepG2 Assay for human Paired Box 6 (PAX6) (AID 2282956); details: HepG2 CIS-FACTORIAL PAX6 reporter transcription, RNA readout; actives raise or lower the signal
How it was run: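 After twenty-four hours of chemical exposure, transfected HepG2 cells are harvested for RNA. Cis-promoter reporter transcripts are amplified, fluorescently labelled and sized by capillary electrophoresis, with gain and loss of signal scored against DMSO.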

[6] = ATG_PXRE_CIS: Attagene CIS-FACTORIAL HepG2 Assay for human Pregnane X Receptor Element (PXRE) (AID 2282957); details: HepG2 Attagene CIS-FACTORIAL PXRE reporter, mRNA; actives raise or lower the signal
How it was run: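 Transiently transfected HepG2 cells were dosed and incubated for 24 h. RNA was then isolated, DNase-treated, reverse-transcribed and reporter sequences amplified. Labeled, HpaI-digested fragments were quantified by capillary electrophoresis against DMSO.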

[7] = ATG_PPRE_CIS: Attagene CIS-FACTORIAL HepG2 Assay for human Peroxisome Proliferator-activated Response Element (PPRE) (AID 2282958); details: HepG2 PPRE cis-element reporter, Attagene transcription factor profiling; actives raise or lower the signal
How it was run: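 HepG2 cells are transiently transfected with multiplexed cis-promoter reporter units to report endogenous PPAR activity. After 24 h dosing, reporter mRNA is read by RT-PCR and capillary electrophoresis. Fitting is bidirectional against DMSO.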

[8] = ATG_RORE_CIS: Attagene CIS-FACTORIAL HepG2 Assay for human RAR-related Orphan Receptor Element (RORE) (AID 2282959); details: HepG2 Attagene cis-factorial RORE reporter, mRNA; actives raise or lower the signal
How it was run: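 HepG2 cells carrying transiently transfected cis-regulated reporter units; RORE-driven reporter mRNA quantified 24 h post-dosing by RT-PCR, 6-FAM primer extension, HpaI digestion and capillary electrophoresis. Bidirectional fit versus DMSO.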

[9] = ATG_Sox_CIS: Attagene CIS-FACTORIAL HepG2 Assay for human SRY-box transcription factor (SOX) (AID 2282960); details: HepG2 Attagene cis-factorial SOX reporter, mRNA; actives raise or lower the signal
How it was run: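 HepG2 cells transiently transfected with multiple cis-regulated reporter units, then dosed for 24 h. Reporter mRNA quantified by RT-PCR, fluorescent labelling, HpaI digestion and capillary electrophoresis; bidirectional fit versus DMSO.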

[10] = target: Transcription factor Sp1 (Homo sapiens) (UniProt P08047); assay: ATG_Sp1_CIS: Attagene CIS-FACTORIAL HepG2 Assay for human Specificity Protein 1 (Sp1) (AID 2282961); details: HepG2 Sp1 cis-reporter transcription, actives raise or lower the signal
How it was run: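 HepG2 cells transiently transfected with multiplexed cis-regulated reporter constructs, chemical exposure 24 h. Reporter mRNA quantified by RT-PCR with capillary electrophoresis; bidirectional fit relative to DMSO.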

[11] = ATG_SREBP_CIS: Attagene CIS-FACTORIAL HepG2 Assay for human Sterol Regulatory Element Binding (SREBP) (AID 2282962); details: HepG2 Attagene cis-factorial SREBP reporter, mRNA; actives raise or lower the signal
How it was run: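 Twenty-four hours after chemical dosing of transfected HepG2 cultures, reporter RNA was converted to cDNA, amplified, end-labelled with 6-FAM and resolved by capillary electrophoresis. Responses were fitted relative to DMSO.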

[12] = target: Signal transducer and activator of transcription 3 (Homo sapiens) (UniProt P40763); assay: ATG_STAT3_CIS: Attagene CIS-FACTORIAL HepG2 Assay for human Signal Transducer and Activator of Transcription 3 (STAT3) (AID 2282963); details: HepG2, Attagene cis-factorial STAT3 reporter transcription; actives raise or lower the signal
How it was run: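 HepG2 cells transiently transfected with cis-element-driven multiple reporter transcription units; after 24 h chemical exposure, reporter mRNA measured by RT-PCR, 6-FAM primer-extension labelling, HpaI digestion and capillary electrophoresis. Bidirectional fitting versus DMSO baseline.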

[13] = ATG_TCF_b_cat_CIS: Attagene CIS-FACTORIAL HepG2 Assay for human T-Cell-Factor with beta-catenin (TCF/b-cat) (AID 2282965); details: HepG2 TCF/beta-catenin cis-reporter transcription, actives raise or lower the signal
How it was run: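 HepG2 cells transiently transfected with multiple cis-promoter-regulated reporter transcription units, so endogenous transcription factor activity is measured. Reporter mRNA read 24 hours after dosing by RT-PCR, fluorescent labelling and capillary electrophoresis; bidirectional fitting against DMSO.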

[14] = ATG_TAL_CIS: Attagene CIS-FACTORIAL HepG2 Assay for human TAL Basal Promoter (AID 2282966); details: HepG2 Attagene cis-factorial TAL promoter reporter; actives raise or lower the signal;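 note: background control endpoint measuring basal TAL promoter reporter mRNA not a specific factor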
How it was run: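 Readout: reporter mRNA, fluorescence by CE. System: HepG2, transient multi-reporter transfection, endogenous TF activity. Exposure: 24 h. Analysis: bidirectional, DMSO-normalized; background control.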

[15] = ATG_TGFb_CIS: Attagene CIS-FACTORIAL HepG2 Assay for human Transforming Growth Factor (TGF) (AID 2282967); details: HepG2 Attagene CIS TGFb reporter, mRNA transcription; actives raise or lower the signal
How it was run: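 Multiplexed cis-reporter HepG2 system, 24 h treatment; mRNA induction read by fluorescence after RT-PCR and CE; DMSO negative control, bidirectional curve fitting.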

[16] = ATG_VDRE_CIS: Attagene CIS-FACTORIAL HepG2 Assay for human Vitamin D Receptor Element (VDRE) (AID 2282968); details: HepG2 VDRE cis-reporter transcription, actives raise or lower the signal
How it was run: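 HepG2 cells transiently transfected with cis-element reporter units, dosed 24 h; reporter mRNA measured by RT-PCR, 6-FAM labeling, HpaI digestion and capillary electrophoresis. Activity fitted bidirectionally against DMSO baseline.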

[17] = target: Estrogen receptor (Homo sapiens) (UniProt P03372); assay: ATG_ERa_TRANS: Attagene TRANS-FACTORIAL HepG2 Assay for human Estrogen Receptor alpha (ERa) (AID 2282970; active = hit-call score of the fitted dose curve at least 0.9, where 1 is the maximum); details: HepG2 Attagene TRANS ERa GAL4 reporter, mRNA
How it was run: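 Transactivation via ERa-Gal4 chimera in HepG2; 24 hour incubation; reporter mRNA detected by fluorescence RT-PCR and capillary electrophoresis.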

[18] = ATG_TA_CIS: Attagene CIS-FACTORIAL HepG2 Assay for human TA Basal Promoter (AID 2282964); details: HepG2 Attagene CIS-factorial TA basal promoter reporter; actives raise or lower the signal
How it was run: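 Cis-factorial format in HepG2: reporters report endogenous factors, not chimeric Gal4 fusions. After 24 h treatment, reporter transcripts were measured by RT-PCR-capillary electrophoresis fluorescence, analysed bidirectionally versus DMSO.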

[19] = ATG_PBREM_CIS: Attagene CIS-FACTORIAL HepG2 Assay for human Phenobarbital-responsive Enhancer Module (PBREM) (AID 2282955); details: HepG2 PBREM cis-reporter, Attagene multiplexed transcription; actives raise or lower the signal
How it was run: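 HepG2 cells transiently transfected with multiple cis-regulated reporter units measure endogenous transcription factor activity; 24 h compound exposure. Reporter mRNA quantified by RT-PCR, fluorescent labelling, HpaI digestion and capillary electrophoresis; bidirectional fit versus DMSO.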

Measured: AC50

Heat shock factor protein 1 (Homo sapiens), sequence (Q00613 whole entry, looked up): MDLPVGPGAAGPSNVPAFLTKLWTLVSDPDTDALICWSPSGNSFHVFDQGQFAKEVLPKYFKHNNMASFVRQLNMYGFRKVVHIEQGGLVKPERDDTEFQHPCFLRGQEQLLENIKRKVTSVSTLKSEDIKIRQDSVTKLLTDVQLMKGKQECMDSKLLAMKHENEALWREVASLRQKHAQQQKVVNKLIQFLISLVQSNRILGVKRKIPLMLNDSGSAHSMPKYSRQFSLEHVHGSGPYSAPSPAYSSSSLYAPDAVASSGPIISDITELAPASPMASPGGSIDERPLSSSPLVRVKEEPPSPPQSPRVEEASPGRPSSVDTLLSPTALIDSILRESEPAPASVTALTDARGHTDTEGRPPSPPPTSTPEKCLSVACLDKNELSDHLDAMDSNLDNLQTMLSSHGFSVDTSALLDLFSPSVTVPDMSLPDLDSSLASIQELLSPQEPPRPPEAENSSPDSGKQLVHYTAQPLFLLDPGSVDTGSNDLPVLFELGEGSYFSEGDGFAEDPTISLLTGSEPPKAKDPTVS
Hepatocyte nuclear factor 6 (Homo sapiens), sequence (Q9UBC0 whole entry, looked up, the tested form may be a part): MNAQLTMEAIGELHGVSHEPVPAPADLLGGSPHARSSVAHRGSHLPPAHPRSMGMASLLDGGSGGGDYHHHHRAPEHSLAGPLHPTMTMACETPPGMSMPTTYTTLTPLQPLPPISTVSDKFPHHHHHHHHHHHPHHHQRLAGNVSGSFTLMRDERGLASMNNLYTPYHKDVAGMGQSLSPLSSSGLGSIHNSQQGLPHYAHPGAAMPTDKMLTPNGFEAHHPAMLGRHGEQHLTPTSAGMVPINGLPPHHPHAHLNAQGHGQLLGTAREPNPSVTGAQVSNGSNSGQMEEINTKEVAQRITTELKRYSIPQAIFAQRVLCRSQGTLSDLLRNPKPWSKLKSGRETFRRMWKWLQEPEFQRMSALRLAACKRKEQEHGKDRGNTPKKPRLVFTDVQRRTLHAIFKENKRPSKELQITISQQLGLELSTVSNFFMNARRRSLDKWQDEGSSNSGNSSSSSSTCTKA
Signal transducer and activator of transcription 3 (Homo sapiens), sequence (P40763 whole entry, looked up): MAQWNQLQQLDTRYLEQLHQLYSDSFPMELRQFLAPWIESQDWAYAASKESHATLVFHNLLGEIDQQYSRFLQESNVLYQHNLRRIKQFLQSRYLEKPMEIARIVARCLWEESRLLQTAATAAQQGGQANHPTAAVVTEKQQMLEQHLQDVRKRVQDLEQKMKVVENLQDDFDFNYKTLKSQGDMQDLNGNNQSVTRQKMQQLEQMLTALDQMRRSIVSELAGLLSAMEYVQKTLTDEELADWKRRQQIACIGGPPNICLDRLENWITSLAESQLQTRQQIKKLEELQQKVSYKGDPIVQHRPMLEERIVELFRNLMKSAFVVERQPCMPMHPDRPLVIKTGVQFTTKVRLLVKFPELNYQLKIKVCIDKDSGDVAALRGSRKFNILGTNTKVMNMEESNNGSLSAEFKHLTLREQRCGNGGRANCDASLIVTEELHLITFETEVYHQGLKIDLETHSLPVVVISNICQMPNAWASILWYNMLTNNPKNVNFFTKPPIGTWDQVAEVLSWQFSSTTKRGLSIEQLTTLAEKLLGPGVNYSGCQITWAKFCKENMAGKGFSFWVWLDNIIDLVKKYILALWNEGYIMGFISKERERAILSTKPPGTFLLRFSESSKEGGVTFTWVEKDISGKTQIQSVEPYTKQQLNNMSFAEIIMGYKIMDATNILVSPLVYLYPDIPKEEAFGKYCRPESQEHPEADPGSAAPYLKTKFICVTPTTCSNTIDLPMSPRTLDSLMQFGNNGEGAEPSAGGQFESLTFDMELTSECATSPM
Estrogen receptor (Homo sapiens), sequence (P03372 whole entry, looked up, the tested form may be a part): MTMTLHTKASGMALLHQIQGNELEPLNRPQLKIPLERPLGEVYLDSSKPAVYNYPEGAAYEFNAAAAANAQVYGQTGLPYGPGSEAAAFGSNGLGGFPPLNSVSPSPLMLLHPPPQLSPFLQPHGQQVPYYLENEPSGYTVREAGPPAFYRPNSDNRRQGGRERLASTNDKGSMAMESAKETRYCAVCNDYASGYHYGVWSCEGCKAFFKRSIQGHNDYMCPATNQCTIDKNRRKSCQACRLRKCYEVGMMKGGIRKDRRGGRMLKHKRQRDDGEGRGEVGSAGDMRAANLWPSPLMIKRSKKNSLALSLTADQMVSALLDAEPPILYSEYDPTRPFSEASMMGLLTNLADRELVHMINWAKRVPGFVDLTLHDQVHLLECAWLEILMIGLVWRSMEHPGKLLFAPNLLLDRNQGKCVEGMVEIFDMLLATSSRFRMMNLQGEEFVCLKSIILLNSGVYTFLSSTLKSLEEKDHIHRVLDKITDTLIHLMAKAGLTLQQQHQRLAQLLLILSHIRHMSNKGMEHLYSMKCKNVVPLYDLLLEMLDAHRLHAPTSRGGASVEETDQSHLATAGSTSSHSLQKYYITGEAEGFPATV
Paired box protein Pax-6 (Homo sapiens), sequence (P26367 whole entry, looked up): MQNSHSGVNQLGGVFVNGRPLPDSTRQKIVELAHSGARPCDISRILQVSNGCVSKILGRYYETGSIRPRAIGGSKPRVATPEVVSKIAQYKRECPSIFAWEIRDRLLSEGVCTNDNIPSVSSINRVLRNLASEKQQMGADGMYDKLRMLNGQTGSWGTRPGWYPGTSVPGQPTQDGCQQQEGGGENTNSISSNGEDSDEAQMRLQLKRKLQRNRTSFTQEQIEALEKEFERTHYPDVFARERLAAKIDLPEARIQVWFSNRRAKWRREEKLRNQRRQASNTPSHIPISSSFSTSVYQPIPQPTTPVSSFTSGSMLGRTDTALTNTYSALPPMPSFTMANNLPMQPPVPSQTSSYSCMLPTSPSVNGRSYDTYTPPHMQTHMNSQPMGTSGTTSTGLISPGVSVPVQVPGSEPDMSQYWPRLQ
Transcription factor Sp1 (Homo sapiens), sequence (P08047 whole entry, looked up): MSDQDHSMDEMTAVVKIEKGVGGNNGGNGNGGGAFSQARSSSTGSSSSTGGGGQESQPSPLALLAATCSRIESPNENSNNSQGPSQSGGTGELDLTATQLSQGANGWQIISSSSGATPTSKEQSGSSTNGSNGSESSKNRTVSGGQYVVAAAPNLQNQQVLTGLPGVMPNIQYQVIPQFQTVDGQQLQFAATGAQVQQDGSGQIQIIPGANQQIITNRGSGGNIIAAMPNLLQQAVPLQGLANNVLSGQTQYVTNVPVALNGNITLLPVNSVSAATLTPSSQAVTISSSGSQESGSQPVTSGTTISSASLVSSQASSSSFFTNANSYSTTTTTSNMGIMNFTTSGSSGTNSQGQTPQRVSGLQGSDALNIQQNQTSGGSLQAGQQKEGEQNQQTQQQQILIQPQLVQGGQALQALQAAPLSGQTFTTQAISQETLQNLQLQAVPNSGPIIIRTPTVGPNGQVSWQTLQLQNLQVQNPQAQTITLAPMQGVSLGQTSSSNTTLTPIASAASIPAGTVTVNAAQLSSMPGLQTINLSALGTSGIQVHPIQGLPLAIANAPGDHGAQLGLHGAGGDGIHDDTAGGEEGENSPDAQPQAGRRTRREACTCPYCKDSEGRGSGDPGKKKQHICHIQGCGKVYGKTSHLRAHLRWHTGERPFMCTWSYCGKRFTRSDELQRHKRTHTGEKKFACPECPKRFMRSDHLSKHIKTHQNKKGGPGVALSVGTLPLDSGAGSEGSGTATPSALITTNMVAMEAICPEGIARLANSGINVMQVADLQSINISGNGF
Hypoxia-inducible factor 1-alpha (Homo sapiens), sequence (Q16665 whole entry, looked up): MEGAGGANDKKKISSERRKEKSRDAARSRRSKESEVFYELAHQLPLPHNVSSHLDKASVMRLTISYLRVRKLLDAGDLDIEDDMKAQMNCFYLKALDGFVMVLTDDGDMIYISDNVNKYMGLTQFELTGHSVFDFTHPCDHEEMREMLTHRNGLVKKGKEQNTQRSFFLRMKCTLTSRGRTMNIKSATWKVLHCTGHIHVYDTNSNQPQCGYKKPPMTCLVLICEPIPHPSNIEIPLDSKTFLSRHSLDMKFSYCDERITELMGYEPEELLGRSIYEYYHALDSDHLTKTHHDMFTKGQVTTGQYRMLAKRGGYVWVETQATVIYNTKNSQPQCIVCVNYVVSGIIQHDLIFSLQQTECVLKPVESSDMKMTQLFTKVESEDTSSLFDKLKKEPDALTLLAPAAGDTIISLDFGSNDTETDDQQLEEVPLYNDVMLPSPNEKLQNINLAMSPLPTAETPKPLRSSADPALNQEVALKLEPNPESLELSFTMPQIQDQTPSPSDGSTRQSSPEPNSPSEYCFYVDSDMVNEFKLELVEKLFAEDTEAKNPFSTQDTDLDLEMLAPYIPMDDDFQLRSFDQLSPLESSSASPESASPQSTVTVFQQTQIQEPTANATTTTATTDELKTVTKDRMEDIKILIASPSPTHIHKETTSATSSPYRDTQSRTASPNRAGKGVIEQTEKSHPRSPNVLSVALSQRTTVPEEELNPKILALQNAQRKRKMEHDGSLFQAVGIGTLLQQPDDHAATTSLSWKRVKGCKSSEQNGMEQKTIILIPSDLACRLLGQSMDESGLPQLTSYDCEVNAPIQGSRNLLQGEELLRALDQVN

O=C(Nc1ccc(Br)cc1)c1cc(Br)cc(Br)c1O
active: [3] 132 µM | [4] 13.3 µM | [5] 93.2 µM | [6] 3.75 µM | [7] 5.26 µM | [15] 4.16 µM | [16] 6.47 µM
not listed: [18] | [19]
inactive: all other assays above

CC(=O)CN(CC(C)=O)N=O
not listed: [5] | [12] | [16] | [17] | [19]
inactive: all other assays above

CN(CCCC(O)c1cccnc1)N=O (configuration not stated)
not listed: [5] | [18] | [19]
inactive: all other assays above

Oc1cc(Cl)c(Cl)cc1Cl
active: [4] 63 µM | [5] 54 µM | [6] 25.8 µM | [8] 46.2 µM | [10] 58.2 µM | [11] 136 µM
not listed: [7] | [12] | [16] | [17] | [19]
inactive: all other assays above

N#Cc1ccccc1Cl
active: [6] 26.4 µM
not listed: [5] | [12] | [17] | [19]
inactive: all other assays above

Clc1cc(C(Cl)(Cl)Cl)cnc1Cl
active: [1] 9 µM | [4] 9.1 µM | [5] 8.8 µM | [6] 8.47 µM | [11] 17.5 µM | [13] 8.55 µM
not listed: [16] | [17] | [19]
inactive: all other assays above

CCOP(=O)(OCC)SCCSCC
active: [6] 57.2 µM
not listed: [5] | [7] | [12] | [18] | [19]
inactive: all other assays above

Cl[C@H]1OCCO[C@@H]1Cl
active: [1] 49.6 µM
not listed: [4] | [16] | [17]
inactive: all other assays above
